# ChEMBL document CHEMBL1157539, “Thousands of chemical starting points for antimalarial lead identification” (Nature, 2010)
# Assays:
# Assay type in all cases: functional
# Plasmodium falciparum [1] = test: GSK_TCMDC: Inhibition of Plasmodium falciparum 3D7 in whole red blood cells, using parasite LDH activity as an index of growth. Test compounds present at 2uM
# Plasmodium falciparum [2] = test: GSK_TCMDC: Inhibition of Plasmodium falciparum Dd2 in whole red blood cells, using parasite LDH activity as an index of growth. Test compounds present at 2uM
# HepG2 = test: GSK_TCMDC: Percent inhibition of human HepG2 cell line. Test compounds present at 10uM.
Structure (SMILES),Inhibition (Plasmodium falciparum [1]) [%],Inhibition (Plasmodium falciparum [2]) [%],Inhibition (HepG2) [%]
Cc1cc(C2CCCCN2C)ccc1-c1ccc(C(=O)N2CCc3cc4c(cc32)C2(CCN(C)CC2)CO4)cc1.Cl (stereo unspecified),95,94,37
S=C(NCC1CCCCC1)NC1CCC(CN2CCC(c3c[nH]c4ccccc34)CC2)CC1 (stereo unspecified),88,10,29
Oc1ccc2[nH]cc(C3=CCN(CCc4ccccc4)CC3)c2c1,96,60,11
O=C(NC1CCN(CC2(c3ccc(Cl)cc3)CCC2)CC1)c1cc[nH]n1,96,43,0
Oc1cc2c(cc1CN1CCN(Cc3ccccc3)CC1)CCC2,98,92,1
CC(Cc1ccc(C2=CCNCC2)cc1)NCC(O)c1cccc(C(F)(F)F)c1.Cl (stereo unspecified),89,0,27
CCOc1ccc(-c2nc3cc(-c4nc5cc(N6CCN(C)CC6)ccc5[nH]4)ccc3[nH]2)cc1.Cl.O,100,99,16
